The record followed here is PubChem BioAssay AID652128 (Broad Institute, 2013).

The other results are listed elsewhere or left out. Records with an inconclusive call do not appear. Active and inactive are the calls of the source.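 The calls were made as follows: active = fitted half-maximal concentration for signal loss at or below twice the highest dose tested, in every separate run (actives reach about 64 µM in these data); inconclusive = runs disagree, or flat partial signal loss, or poor fit; inactive = the rest.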

Usually AC50 stands for the concentration at which the activity in the assay is half-maximal.

The test is described as follows: DNA-binding compounds via dye displacement, dose response, artefact control for RAD52 inhibitor project, biochemical, fluorescence polarization, cherry-pick (AID 652128). To be noted: Salmon sperm DNA/acridine orange FP displacement.
Regarding `COc1ccc2[nH]c3c(C)c4cc[n+](C)cc4c(C)c3c2c1`, the AC50 is 4.3 µM (active).
With `CN(C)CCNC(=O)c1ccc(Cl)c2cc3ccccc3nc12`, the AC50 is 13.1 µM (active).
Turning to `CC(=O)Nc1cc(-c2ccc(N3CCN(C)CC3)cc2)cn2c(-c3cccc(C(=O)N(C)C)c3)cnc12`, the outcome was inactive.
As for `CC(=O)Nc1ccc(CNc2nc(NCCN(C)C)nc3cc(-c4ccccc4)sc23)cc1`, the molecule was classed as inactive.
The same measure, in the same setting: the entry for `CC(C)C(=O)N1CC(=O)Nc2ccc(F)cc2C1c1ccc(F)cc1` (stereo unspecified) is “inactive”.
In the case of `CCOCCCNC(=S)Nc1ccc2nc(N3CCN(CC)CC3)cc(C)c2c1`, the call was inactive.
As for `CC(C)[C@@H](C)/C=C/[C@@H](C)[C@H]1CC[C@@H]2[C@]1(C)CCC1[C@]23C=C[C@]2(C[C@@H](O)CC[C@]12C)N(c1ccc([N+](=O)[O-])cn1)O3` (stereo partly specified), the outcome was inactive.
For `COc1ccc(NC(=O)C2C3CCC(O3)C2C(=O)O)cc1OC` (stereo unspecified), the molecule was called inactive.
Turning to `CN(C)CCNC(=O)c1cccc(-c2cnc3c(NC=O)cc(-c4cccc(C(F)(F)F)c4)cn23)c1`, the molecule was called inactive.
`CCN(CC)CCOc1ccc2c(c1)C(=NNC(=O)c1ccccn1)c1cc(OCCN(CC)CC)ccc1-2`: the AC50 was 4.27 µM (active).
Consider `Cc1cccc(-c2nc3ccc(C(=O)NCCN4CCN(C)CC4)cc3nc2-c2cccc(C)c2)c1`, for which the molecule was classed as inactive.
For the molecule `Cc1cccc(NC(=S)NC23CN4CN(CN(C4)C2)C3)c1`, the molecule was called inactive.
Take `O=C1CCC(C(=O)OCC(=O)Nc2ccc(OC(F)F)cc2)=NN1`: the result was inactive.
`Oc1ccc(N=Cc2sc3ccccc3c2Cl)cc1`: the result was inactive.
`Cc1ccc(C(=O)N/C(=C/c2ccc(-c3cccc([N+](=O)[O-])c3)o2)C(=O)NCCCN(C)C)cc1`: the result was inactive.
Consider `CN1CCC(CN)(N2CCN(c3ccccc3)CC2)CC1`, for which the result was inactive.
Turning to `Cn1ccc(=Nc2ccc(NC(=O)c3ccc(N=c4ccn(C)c5ccc([N+](=O)[O-])cc45)cc3)cc2)cc1`, the molecule was called inactive.
With `COc1ccc2sc(N(CCCN(C)C)C(=O)c3ccc(S(=O)(=O)N(C)C4CCCCC4)cc3)nc2c1`, the outcome was inactive.
As for `CCn1cc(CN2CCC(C(=O)Nc3cccc(-c4cccc(Cl)c4)c3)CC2)cn1`, the outcome was inactive.
For `CN(Cc1ccccc1F)c1cc2c(c3c1ccn3C)C1CCC2O1` (stereo unspecified), the outcome was inactive.
As to `NCCCCCC(=O)N/N=C/c1ccc2nccnc2c1`, the molecule was classed as inactive.
Same read-out and setting: the entry for `CCN1CCN(CCNC(=O)c2ccc(/C=C3/Sc4ccccc4N(Cc4cccc(C)c4)C3=O)cc2)CC1` is “inactive”; for `CN(C)CCNC(=O)c1ccc(-c2cn3c(-c4ccc(Oc5ccccc5)cc4)cnc3cn2)cc1` it is “inactive”.
Regarding `Nc1ccc(OCC(O)C[n+]2ccc(CCS(=O)(=O)[O-])cc2)cc1` (stereo unspecified), the call was inactive.
Turning to `CCCCCCCCCCOC(=O)Cn1c(COc2ccc(C)cc2)[n+](C)c2ccccc21`, the molecule was classed as inactive.
Regarding `C[C@H]1CN([C@@H](C)CO)C(=O)CCCn2nncc2CO[C@@H]1CN(C)C(=O)Nc1ccc(N2CCN(C)CC2)cc1`, the molecule was called inactive.
